Source: PubChem BioAssay AID493011 (Sanford-Burnham Center for Chemical Genomics, 2011)
“And” between values parts separate entries of the source, which are not always exact repeats. Equal entries are not always repeated. In all, about 330,000 compounds went through this assay and about 1,400 (0.42%) were called active. The sample holds actives, similar compounds and a random draw of the others, so the mix is not that of the screen.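 How the source made its calls: active means at least 40% inhibition at 20 µM here, with at most 30% in a related deaminase screen; inactive means the rest.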

What follows are compounds tested against DNA dC->dU-editing enzyme APOBEC-3A (Homo sapiens) (UniProt P31941) (assay: blockers of A3A cytidine deamination on DNA – biochemical, FAM/TAMRA oligo cleavage fluorescence, selectivity assay for APOBEC3G inhibitor project, primary screen (AID 493011;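 further: plate controls were A3A with DMSO for no effect and wells lacking A3A enzyme for full effect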)). Settings: recombinant A3A, FAM/TAMRA ssDNA deamination fluorescence; at 20 µM; active compounds read high.
Sequence of DNA dC->dU-editing enzyme APOBEC-3A (Homo sapiens) (P31941 whole entry, looked up): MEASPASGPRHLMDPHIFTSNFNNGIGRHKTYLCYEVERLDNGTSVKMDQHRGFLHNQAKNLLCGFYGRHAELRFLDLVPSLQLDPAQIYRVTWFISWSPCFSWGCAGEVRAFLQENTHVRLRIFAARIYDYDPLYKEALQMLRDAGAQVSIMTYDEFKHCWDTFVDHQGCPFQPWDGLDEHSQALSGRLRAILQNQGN

inhibition, inactive:
Cc1ccc(NC(=O)COc2ccc(/C=C3/NC(=O)NC3=O)cc2)cc1 -0.201%, O=C(COC(=O)C1CCN(S(=O)(=O)c2ccc3c(c2)OCCO3)CC1)Nc1ccccc1OC(F)F 3.88%, CC(=O)c1sc2nc(SCC(=O)N3CCCCC3)[nH]c(=O)c2c1C 2.37%, CCN(Cc1cc2cc(C)ccc2[nH]c1=O)S(=O)(=O)c1ccccc1 -2.49%, CO/N=C(\C(=O)N[C@@H]1C(=O)N2C(C(=O)O)=C(COC(C)=O)CS[C@H]12)c1csc(N)n1 (stereo in doubt) 2.73% and 21.9% and -0.539%, O=C(NNC(=O)c1cnccc1C(F)(F)F)c1ccc(Cl)cc1 -3.45%, CC(/C=C/c1ccco1)=N/NC(=O)C1COc2ccccc2O1 (stereo not drawn) -6.53%, COc1ccccc1CN1CCN(C(c2ccccc2)c2ccccc2)CC1 -1.76%, CN(c1ccccc1)S(=O)(=O)c1cc(C(=O)Nc2nc3ccccc3[nH]2)ccc1Cl 2.16%, Cc1ccc(NC(=O)c2cc([N+](=O)[O-])ccc2Cl)c(O)c1 1.45%, O=C(Nc1ccccc1N1CCOCC1)c1ccc(OCc2cscn2)cc1 3.65%, COCCn1c(SCC(=O)N2CCCCCC2)nc2c(c1=O)SCC2 -5.21%, Cc1cccc(OCC(=O)NCCNC(=O)c2cccnc2)c1 -1.26%, Cc1cc(SCc2c(F)cccc2Cl)nc(=O)[nH]1 1.16%, COc1ccccc1N(C)S(=O)(=O)c1ccc(Cl)c(C(=O)N2CCC(C(N)=O)CC2)c1 1.46%, COc1ccc(CCNC(=O)c2cc3sccc3n2C)cc1OC 5.91%, COc1ccccc1CNC(=O)C1CCN(C(=O)[C@@H]2Cc3ccccc3CN2)CC1 -2.15%, O=C(NCCCn1ccnc1)c1cc(Br)c(Br)s1 -1.2%, NS(=O)(=O)c1ccc(CNC(=O)c2cccc(Oc3ccccc3)c2)cc1 -0.736%, CCc1ccc(S(=O)(=O)Nc2cc3c(cc2N2CCCCC2)n(C)c(=O)c(=O)n3C)cc1 -6.54%, Cc1nnsc1S(=O)(=O)Cc1ccccc1Cl -0.082%, CCN(Cc1ccccc1)C(=O)CN1C(=S)NC(C)(C)CC1C (stereo not drawn) -4.37%, COc1ccc(-c2noc(CCC(=O)N3CCN(c4cccc(C)c4)CC3)n2)cc1 3.55%, C/C(N)=C(/C#N)C(=O)COC(=O)C1CCN(C(=O)c2ccc(Cl)cc2)CC1 -0.831%, Cc1ccc(C(=O)N/N=C/c2cccc3ccccc23)cn1 -4.44%, CC(=O)NCc1ccc(-c2csc(NC(=O)CCCc3nc4ccccc4c(=O)[nH]3)n2)cc1 4.49%, CC(=O)Nc1ccc(S(=O)(=O)Oc2ccc(/C=N/N=C3/NC(=O)C(CC(=O)O)S3)cc2)cc1 (stereo not drawn) -1.33%, COc1ccc(CCNC(=O)COC(=O)c2cnc(Cl)c(Cl)c2)cc1 4.13%, O=c1c2ccccc2c(-c2ccccc2)nn1-c1ccccn1 0.978%, O=C(CN1CCOC1=O)N1CCCC(Nc2ccc(F)c(F)c2)C1 (stereo not drawn) -3.28%, O=C(O)C(F)(F)C(NCc1ccccc1)c1ccccc1 (stereo not drawn) -9.23%, CN(C)S(=O)(=O)c1ccc(N2CCCC2)c(C(=O)Nc2cccc(F)c2)c1 -1.6%, O=C(c1ccc(S(=O)(=O)NCc2ccco2)cc1)N1CCN(c2ccccc2)CC1 -1.4%, CCS(=O)(=O)C1=NSC2=NC(=O)/C(=C\c3cc(C)n(-c4cccc(OC)c4)c3C)C(=N)N21 -3.79%, O=C(CNC(=O)c1ccc(Br)o1)Nc1ccccc1 -8.36%, CC[C@]1(C(=O)OC)[C@H]2C(=O)N(C)C(=O)[C@H]2[C@H]2CN(C)C(=NCc3ccccc3)N21 2.1%, CCOc1cccc(OCCCOc2cccc3cccnc23)c1 0.036%, Cc1cc(C)n2nc(C(=O)Oc3ccc4c(c3)OCO4)nc2n1 0.02%, CCCCn1c(N)c(N(CC(C)C)C(=O)C2CSC3(C)CCC(=O)N23)c(=O)[nH]c1=O (stereo not drawn) 7.64%, CN(C)/C=C1\C=C(c2ccccc2)OC1=O 0.636%, CCn1c(SCC(=O)Nc2ccc3c(c2)OCCO3)nnc1-c1ccncc1 -2.5%, O=C1N/C(=C/c2cccn2-c2ccccc2)C(=O)N1c1cccc(Cl)c1 0.178%, COc1ccc(C2C3=C(OC(C)=O)c4ccccc4C3=Nc3c2c(=O)n(C)c(=O)n3C)cc1 (stereo not drawn) -1.29%, CCC(=O)Nc1ccc(Nc2nc(Cl)nc(Nc3ccc(NC(=O)CC)cc3)n2)cc1 -1.91%, CC(C)c1c(O)nc(SCCOc2ccc(Cl)cc2)[nH]c1=O -2.86%, CCn1c(CNC(=O)c2ccco2)nnc1SCC(=O)Nc1cccc(F)c1 0.913%, Cc1cccc(CCNS(=O)(=O)c2ccc(S(=O)(=O)NC3CCCC3)cc2)c1 -4.37%, CCS(=O)(=O)c1ccc2c(c1)N(S(=O)(=O)c1ccccc1)CC(C(=O)O)O2 (stereo not drawn) 1.33%, O=C(COC(=O)c1ccccc1O)NCc1ccco1 32.8%, CN(CC(=O)Nc1ccc(F)c(F)c1F)C(=O)C1CC(=O)N(C2CCCC2)C1 (stereo not drawn) 0.598%, COc1ccc(Cc2nnc(N/N=C/c3ccccc3O)[nH]c2=O)cc1OC -1.76%, CC(C)c1ccc(NC(=O)C2CCCN(S(=O)(=O)c3cccnc3)C2)cc1 (stereo not drawn) 3.03%, CCN(CC(=O)NCc1cccs1)c1nnnn1-c1ccccc1 -3.14%, O=C(NC1(C(F)(F)F)NC(=O)N(Cc2cccnc2)C1=O)c1ccccc1Cl (stereo not drawn) 0.863%, O=C(COC(=O)c1ncc(Cl)c(Cl)c1Cl)NNC(=O)c1ccccc1 2.14%, Cc1cc(C)cc(Oc2c(C(F)(F)F)oc3cc(OCC(=O)O)ccc3c2=O)c1 9.37%, CC1C(c2ccccc2)=[N+]([O-])C2(CCCC2)N1O (stereo not drawn) 3.6%, COc1cc(/C=N/NC(=S)Nc2cccnc2)cc(OC)c1O -4.38%, CC1CCCCC1NC(=O)NC(=O)COC(=O)C1=NN(c2ccccc2)C(=O)CC1 (stereo not drawn) 1.05%, CCCCNC(=O)CCn1nc(-c2ccc(Cl)cc2)ccc1=O -0.453%, O=C1c2cccc3cccc(c23)C(=O)N1CCCCCc1n[nH]c(=S)o1 -1.78%, Cc1ccc(COC(=O)CN2C(=O)NC3(CCCC3)C2=O)cc1 2.64%, Cc1cn(C2OC[C@@H](O)[C@@H]2CO)c(=O)[nH]c1=O (stereo partly drawn) -1.23%, Cc1ccc(CNC(=O)c2ccc(CS(=O)Cc3cccc(Cl)c3)o2)cc1 (stereo not drawn) -4.67%, CCOc1ccc(C(=O)CCN2CCOCC2)cc1 -4.07%, COc1ccc(Cc2nnc(NC(=O)c3cc(OC)c(OC)c(OC)c3)s2)cc1OC 6.64%, O=[N+]([O-])c1ccc(N2CCN(CC(O)COc3ccccc3)CC2)cc1 (stereo not drawn) 0.14%, COC(=O)c1ccc(NC(=O)CSc2nnc(Cc3cccn3C)n2-c2ccc(F)cc2)cc1 -0.405%, CCN(CC)c1ccc([N+](=O)[O-])cc1C(=O)O 3.17%, CC(C)CNC(=O)C(=O)NCc1ccccc1 6.28%

inhibition, active:
CCn1c(SCC(=O)Nc2cccc(F)c2)nnc1-c1cc2cc(Br)ccc2o1 49.5%, CC(=O)Nc1ccc(Nc2cc(C)nc(Nc3ccc(NC(C)=O)cc3)n2)cc1 52.3%, CC[n+]1c(C)n(-c2ccccc2)c2ccc(NC(C)=O)cc21 60%, CC(C)c1ccc(/C=C2\NC(=O)NC2=O)cc1 82.8%, CCN(CC)CCCNC(=O)CCn1nc(-c2ccc(Cl)cc2)ccc1=O 98.8%, O=C(CNC1CCCCC1)NCC1(c2ccccc2)CCCC1 56.4%, Cc1csc(SCC(=O)Nc2sccc2C#N)n1 67.3%, CC(=O)Nc1ccc(NC(=O)C2CCCN(S(=O)(=O)c3ccc(Cl)cc3)C2)cc1 (stereo not drawn) 94.5%, Cc1snc(SCc2c(F)cccc2Cl)c1C#N 44.2%, COC(=O)C[n+]1cccc2ccccc21 67.3%, COc1cc(/C=N\Nc2ccc([N+](=O)[O-])cn2)ccc1OCC(=O)O 71.8%, CC1=NN(C(=O)CCc2ccccc2O)C(O)(C(F)(F)F)C1 (stereo not drawn) 54.8%, O=C(Nc1cccc(-c2nc3ccccc3[nH]2)c1)c1ccc(C(=O)Nc2cccc(-c3nc4ccccc4[nH]3)c2)cc1 52.5%, Cc1cc2c(cc1C)[n+](C)cn2CC(O)COCC1CC=CCC1 (stereo not drawn) 46.1%, COc1ccccc1CCNC(=O)C1CCN(C(=O)/C=C/c2ccccc2)CC1 40.4%, CC1(C)CC(N2CCN(C(c3ccccc3)c3ccccc3)CC2)=CC(=[N+]2CCCCC2)C1 57.4%, CCCCCCCC[n+]1cccc(C(=O)N2c3c(nc(N)[nH]c3=O)NC(C)C2C)c1 (stereo not drawn) 66.2%, N#Cc1ncc(C(F)(F)F)cc1Oc1cccnc1 60.4%
